Data: PubChem BioAssay AID1159580 (chemical genetic matrix, 2015)
Several values for one entry are separate records, joined by “and”; a condition that tells them apart may be missing. Identical values can stand only once. The whole screen tested about 5,500 compounds, of which about 2,000 (36%) were called active. Inconclusive results (about 18%) are left out. Cut-off read from the data, not from the text of the source: active = normalized growth mostly below about 0.91 (no sharp cut-off); inconclusive = no clear call, values can overlap the other calls; inactive = mostly above about 0.92. Some of the results follow.

Test: chemical genetic growth profiling, strain panel (AID 1159580);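 note: tested at 20 µM; growth read once vehicle control cultures reached saturation at 30 °C; 1 = growth at the plate median or of vehicle wells; lower values mean less growth of the strain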
Conditions: S. cerevisiae deletion strains, growth OD
[1] = locus YAL013W, strain DEP1, active compounds read low
[2] = locus YAL040C, strain CLN3, active compounds read low
[3] = locus YCL061C, strain MRC1 (second series), active compounds read low
[4] = locus YDR150W, strain NUM1, active compounds read low
[5] = locus YDR363W, strain ESC2, active compounds read low
[6] = locus YER002W, strain NOP16, active compounds read low
[7] = locus YGR229C, strain SMI1, active compounds read low
[8] = locus YMR263W, strain SAP30, active compounds read low
[9] = locus YMR307W, strain GAS1, active compounds read low
[10] = locus YNL175C, strain NOP13, active compounds read low
[11] = locus YNL197C, strain WHI3, active compounds read low
[12] = locus YNL224C, strain SQS1, active compounds read low
[13] = locus YOR083W, strain WHI5 (second series), active compounds read low
[14] = locus YPL055C, strain LGE1, active compounds read low
[15] = locus YNL322C, strain KRE1, active compounds read low

Measured: normalized growth

C[C@H](NC(=O)/C(C#N)=C/c1ccc(O)c(O)c1)c1ccccc1
inactive: [1] 0.985 | [2] 1.04 | [3] 0.961 | [4] 0.936 | [5] 0.992 | [6] 0.985 | [7] 0.93 | locus YJR075W, strain HOC1, active compounds read low 0.961 | [8] 1 | [9] 1.02 | locus YNL153C, strain GIM3, active compounds read low 0.978 | [10] 0.991 | [11] 0.987 | [12] 1 | [13] 0.968 | [14] 0.924

O=Nc1ccc2oc(=O)ccc2c1
inactive: [1] 0.945 | [2] 0.985 | [3] 0.973 | [5] 0.917 | [6] 1.01 | locus YGR078C, strain PAC10, active compounds read low 0.98 | [8] 0.989 | [10] 0.994 | [11] 0.989 | [12] 0.995 | [15] 1 | [13] 0.906 | [14] 0.896 | locus YPL241C, strain CIN2, active compounds read low 0.999
active: [7] 0.846

O=c1ccc2ccccc2o1
inactive: [1] 1.02 | locus YAL021C, strain ccr4, active compounds read low 1.01 | locus YAL026C, strain drs2, active compounds read low 0.993 | locus YAL030W, strain snc1, active compounds read low 0.99 | locus YBL061C, strain skt5, active compounds read low 0.988 | locus YBR009C, strain hhf1, active compounds read low 0.939 | locus YBR021W, strain FUR4, active compounds read low 1 | locus YBR023C, strain chs3, active compounds read low 0.996 | locus YBR171W, strain sec66, active compounds read low 0.974 | locus YBR229C, strain ROT2, active compounds read low 1.02 | locus YBR231C, strain swc5, active compounds read low 0.964 | locus YBR279W, strain paf1, active compounds read low 0.999 | locus YCL011C, strain gbp2, active compounds read low 0.993 | locus YCL016C, strain dcc1, active compounds read low 1.03 | locus YCL029C, strain bik1, active compounds read low 0.992 | locus YCL069W, strain vba3, active compounds read low 0.98 | locus YCR088W, strain abp1, active compounds read low 0.982 | locus YDL005C, strain med2, active compounds read low 0.976 | locus YDL035C, strain GPR1, active compounds read low 1.01 | locus YDL040C, strain nat1, active compounds read low 0.984 | locus YDL074C, strain BRE1, active compounds read low 1.01 | locus YDL101C, strain DUN1, active compounds read low 1.03 | locus YDL134C, strain PPH21, active compounds read low 1.03 | locus YDL185W, strain tfp1, active compounds read low 0.982 | locus YDL192W, strain arf1, active compounds read low 0.988 | locus YDR001C, strain nth1, active compounds read low 0.978 | locus YDR069C, strain doa4, active compounds read low 0.987 | locus YDR101C, strain arx1, active compounds read low 0.968 | locus YDR137W, strain rgp1, active compounds read low 0.968 | [4] 1 | locus YDR159W, strain sac3, active compounds read low 0.945 | locus YDR162C, strain NBP2, active compounds read low 1.04 | locus YDR195W, strain ref2 0.991 | locus YDR297W, strain sur2, active compounds read low 0.973 | locus YDR318W, strain mcm21, active compounds read low 1.01 | locus YDR334W, strain swr1, active compounds read low 0.926 | locus YDR335W, strain msn5, active compounds read low 0.985 | locus YDR388W, active compounds read low 0.988 | locus YDR392W, strain spt3, active compounds read low 0.956 | locus YDR502C, strain sam2, active compounds read low 0.963 | locus YEL003W, strain gim4, active compounds read low 0.957 | locus YEL037C, strain rad23, active compounds read low 0.977 | locus YEL061C, strain CIN8 (second series), active compounds read low 0.954 | locus YEL061C, strain CIN8, active compounds read low 1.01 | locus YER015W, strain faa2, active compounds read low 0.991 | locus YER016W, strain bim1, active compounds read low 0.986 | locus YER110C, active compounds read low 0.989 | locus YER111C, strain swi4, active compounds read low 0.982 | locus YER155C, strain BEM2 (second series), active compounds read low 0.937 | locus YER155C, strain BEM2, active compounds read low 1.02 | locus YER167W, strain BCK2, active compounds read low 1.02 | locus YFR010W, strain ubp6, active compounds read low 0.93 | locus YGL078C, strain dbp3, active compounds read low 0.992 | locus YGL086W, strain mad1, active compounds read low 0.981 | locus YGL167C, strain pmr1, active compounds read low 0.972 | locus YGL173C, strain kem1, active compounds read low 0.973 | locus YGL227W, strain vid30, active compounds read low 0.969 | locus YGL240W, strain doc1, active compounds read low 0.958 | locus YGL248W, strain PDE1, active compounds read low 1.04 | locus YGL253W, strain hxk2, active compounds read low 1.01 | locus YGR135W, strain pre9, active compounds read low 0.988 | locus YGR252W, strain gcn5, active compounds read low 1.02 | locus YHR013C, strain ard1, active compounds read low 1.05 | locus YHR027C, strain rpn1, active compounds read low 0.975 | locus YHR030C, strain SLT2, active compounds read low 1.02 and 0.992 | locus YHR079C, strain IRE1 (second series), active compounds read low 0.999 | locus YHR079C, strain IRE1, active compounds read low 0.957 | locus YHR094C, strain hxt1, active compounds read low 0.989 | locus YHR129C, strain ARP1, active compounds read low 1.02 | locus YHR142W, strain chs7, active compounds read low 1.03 | locus YHR200W, strain rpn10, active compounds read low 0.978 | locus YIL066C, strain RNR3, active compounds read low 1.02 | locus YIL073C, strain SPO22, active compounds read low 0.985 | locus YIL125W, strain kgd1, active compounds read low 1.01 | locus YIR030C, strain dcg1, active compounds read low 0.992 | locus YJL092W, strain hpr5, active compounds read low 0.996 | locus YJL095W, strain BCK1 (second series), active compounds read low 0.978 | locus YJL095W, strain BCK1, active compounds read low 1.06 and 0.982 | locus YJL115W, strain asf1, active compounds read low 0.972 | locus YJL129C, strain trk1, active compounds read low 0.985 | locus YJL134W, strain LCB3, active compounds read low 1.01 | locus YJL154C, strain vps35, active compounds read low 0.978 | locus YJL164C, strain tpk1, active compounds read low 0.977 | locus YJL166W, strain qcr8, active compounds read low 0.956 | locus YJL168C, strain set2, active compounds read low 0.995 | locus YJL187C, strain SWE1 (second series), active compounds read low 1.02 | locus YJL187C, strain SWE1, active compounds read low 0.982 | locus YJR043C, strain POL32, active compounds read low 1.02 | locus YJR066W, strain TOR1, active compounds read low 0.945 | locus YKL009W, strain mrt4, active compounds read low 1.12 | locus YKL068W, active compounds read low 1.01 | locus YKL085W, strain MDH1 (second series), active compounds read low 1.01 | locus YKL085W, strain MDH1, active compounds read low 1.01 | locus YKL160W, strain elf1, active compounds read low 1.02 | locus YKL190W, strain CNB1, active compounds read low 1.02 | locus YKR001C, strain vps1, active compounds read low 0.979 | locus YKR026C, strain gcn3, active compounds read low 0.972 | locus YKR091W, strain srl3, active compounds read low 0.983 | locus YLL001W, strain dnm1, active compounds read low 0.981 | locus YLL026W, active compounds read low 0.99 | locus YLL041C, strain sdh2, active compounds read low 0.998 | locus YLR027C, strain aat2, active compounds read low 0.993 | locus YLR039C, strain RIC1, active compounds read low 1.03 | locus YLR058C, strain SHM2, active compounds read low 1.03 | locus YLR102C, strain apc9, active compounds read low 0.987 | locus YLR113W, strain HOG1, active compounds read low 0.999 | locus YLR221C, strain rsa3, active compounds read low 0.952 | locus YLR258W, strain gsy2, active compounds read low 1.01 | locus YLR262C, strain YPT6 (second series), active compounds read low 0.965 | locus YLR262C, strain YPT6, active compounds read low 1.03 | locus YLR268W, strain sec22, active compounds read low 0.961 | locus YLR320W, strain mms22, active compounds read low 0.951 | locus YLR330W, strain CHS5, active compounds read low 1.03 | locus YLR342W, strain FKS1 (second series), active compounds read low 1.01 | locus YLR342W, strain FKS1, active compounds read low 1 | locus YLR357W, strain rsc2, active compounds read low 1.04 | locus YLR370C, strain arc18, active compounds read low 1 | locus YLR371W, strain rom2, active compounds read low 0.976 | locus YLR384C, strain iki3, active compounds read low 0.992 | locus YLR418C, strain cdc73, active compounds read low 1.03 | locus YML016C, strain PPZ1, active compounds read low 1.02 | locus YML032C, strain rad52, active compounds read low 0.999 | locus YML120C, strain ndi1, active compounds read low 0.95 | locus YML124C, strain tub3, active compounds read low 0.994 | locus YMR058W, strain fet3, active compounds read low 0.983 | locus YMR078C, strain ctf18, active compounds read low 0.989 | locus YMR125W, strain sto1, active compounds read low 0.998 | locus YMR129W, active compounds read low 0.989 | locus YMR205C, strain PFK2, active compounds read low 0.955 | locus YMR223W, strain ubp8, active compounds read low 1.04 | locus YMR231W, strain pep5, active compounds read low 0.971 | [9] 1.06 | locus YNL067W, strain RPL9B, active compounds read low 1.02 | locus YNL071W, strain lat1, active compounds read low 0.958 | locus YNL183C, strain NPR1, active compounds read low 0.949 | locus YNL209W, strain ssb2, active compounds read low 0.978 | locus YNL233W, strain BNI4, active compounds read low 1.02 | locus YNL248C, strain rpa49, active compounds read low 0.995 | locus YNL250W, strain rad50, active compounds read low 1.01 | locus YNL271C, strain bni1, active compounds read low 0.993 | locus YNL298W, strain CLA4, active compounds read low 0.993 | locus YNL307C, strain MCK1, active compounds read low 0.997 | locus YNL322C, strain KRE1 (second series), active compounds read low 0.98 | [15] 1.02 | locus YNR049C, strain mso1, active compounds read low 0.993 | locus YNR052C, strain pop2, active compounds read low 1.01 | locus YOL012C, strain htz1 1.37 | locus YOL147C, strain pex11, active compounds read low 0.99 | locus YOR001W, strain rrp6, active compounds read low 0.935 | locus YOR061W, strain CKA2, active compounds read low 1.02 | locus YOR069W, strain VPS5, active compounds read low 1.01 | locus YOR070C, strain gyp1, active compounds read low 0.994 | locus YOR080W, strain dia2, active compounds read low 0.981 | locus YOR083W, strain WHI5, active compounds read low 0.972 | locus YOR106W, strain vam3, active compounds read low 0.998 | locus YOR136W, strain idh2, active compounds read low 0.982 | locus YOR144C, strain elg1, active compounds read low 0.99 | locus YOR184W, strain ser1, active compounds read low 0.985 | locus YOR231W, strain MKK1, active compounds read low 0.988 | locus YOR265W, strain rbl2, active compounds read low 0.987 | locus YOR270C, strain vph1, active compounds read low 0.981 | locus YOR290C, strain snf2, active compounds read low 1.01 | locus YOR316C, strain cot1, active compounds read low 1 | locus YPL051W, strain arl3, active compounds read low 1.03 | [14] 1.02 | locus YPL078C, strain atp4, active compounds read low 1.03 | locus YPL106C, strain sse1, active compounds read low 0.988 | locus YPL240C, strain hsp82, active compounds read low 0.983 | locus YPL256C, strain CLN2, active compounds read low 1 | locus YPR119W, strain clb2, active compounds read low 0.992 | locus YPR141C, strain kar3, active compounds read low 0.999 | locus YPR163C, strain tif3, active compounds read low 1 | locus YPR167C, strain met16, active compounds read low 1.03 | strain wtn01, active compounds read low 0.962
